Screening data from PubChem.
An excerpt weighted towards active compounds, which were near 4.6% of everything screened.
DAX1 inh-1: DAX1 (NR0B1) inhibitors on StAR promoter, primary screen, cell-based, luminescence, SF-1 (NR5A1), full-length DAX-1. HEK293T StAR-luciferase reporter, SF-1/DAX-1 repression relief. inhibition, % at 6.8 µM. hit rate 1.1% among 370,000. AID 652010, 2013;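 active = inhibition above the mean over all tested compounds plus 3 SD, cut at about 3.6% in these data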;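 note: 0% = DAX-1 cells with DMSO and 100% = cells lacking DAX-1 with DMSO; higher inhibition means more luminescence from relief of DAX-1 repression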
ssDAF-12 act: S. stercoralis DAF-12 nuclear receptor activators, primary screen, cell-based, luminescence, HEK293, GRIP1 co-expression, lit1-tk-luc. Nuclear hormone receptor DAF-12 (Strongyloides stercoralis). HEK293 ssDAF-12/GRIP1 lit1-tk-luc reporter; % of 3 µM dafachronic acid response. activation, % at 6.8 µM. hit rate 1% among 370,000. AID 652126, 2013;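 active = activation above the mean over all tested compounds plus 3 SD, cut at about 0.9% in these data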;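 note: 0% = DMSO-only wells and 100% = 3 µM delta7-dafachronic acid wells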
Wee1 stabilizer: Wee1 degradation inhibitors, primary screen, cell-based, HeLa, Wee1K328M-luciferase, luminescence; Wee1-like protein kinase (Homo sapiens), P30291; HeLa Luc-Wee1K328M stability; 100% = proteasome inhibitor MG132 effect; reporter increase, % at 5 µM; hit rate 1.2% among 220,000;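 active = activation above the mean of all tested compounds plus 3 SD, set per screening run, cut at about 8.8% in these data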;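 note: cells exposed to compound for 20 h before luminescence read; 0% = DMSO alone and 100% = MG132 at 30 µM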
Target sequence (P30291 whole entry K328M): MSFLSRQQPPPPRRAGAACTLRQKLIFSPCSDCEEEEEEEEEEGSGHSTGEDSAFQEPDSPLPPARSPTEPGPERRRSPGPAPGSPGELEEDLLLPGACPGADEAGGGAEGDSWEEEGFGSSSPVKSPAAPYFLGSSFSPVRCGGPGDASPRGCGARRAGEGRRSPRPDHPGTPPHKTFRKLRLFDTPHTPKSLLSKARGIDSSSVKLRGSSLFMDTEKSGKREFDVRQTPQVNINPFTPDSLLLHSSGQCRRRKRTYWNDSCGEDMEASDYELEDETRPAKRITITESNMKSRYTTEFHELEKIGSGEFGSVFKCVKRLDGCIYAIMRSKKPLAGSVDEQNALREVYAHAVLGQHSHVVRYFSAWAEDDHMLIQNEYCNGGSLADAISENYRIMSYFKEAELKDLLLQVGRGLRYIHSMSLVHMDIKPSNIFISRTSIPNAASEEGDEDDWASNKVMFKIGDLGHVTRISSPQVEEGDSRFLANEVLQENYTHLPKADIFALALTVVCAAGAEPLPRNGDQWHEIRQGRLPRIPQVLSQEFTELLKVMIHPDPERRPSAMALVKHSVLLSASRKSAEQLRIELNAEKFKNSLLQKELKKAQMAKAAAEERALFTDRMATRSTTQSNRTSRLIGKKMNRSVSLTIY
hcDAF-12 act: H. contortus DAF-12 nuclear receptor activators, primary screen, cell-based, luminescence, HEK293, lit1-tk-luc reporter; HEK293 hcDAF-12 lit1-tk-luc reporter; 0% DMSO, 100% Δ7-dafachronic acid; activation, % at 6.8 µM; hit rate 1.4% among 370,000; AID 652067, 2013;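 active = activation above the mean of all tested compounds plus 3 SD, cut at about 5.5% in these data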;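 note: 100% = response to 3 µM Δ7-dafachronic acid high control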
hgDAF12 agonist: H. glycines DAF-12 receptor agonists, primary screen, cell-based, luminescence, HEK293, GAL4 fusion, UAS-luciferase | HEK293 GAL4-hgDAF12 UAS-luciferase reporter, agonist luminescence; normalized to butyrate control | activation, % at 6.8 µM | hit rate 1.8% among 370,000 | AID 687014, 2013;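 active = activation above a cutoff set at the mean of all screened compounds plus 3 SD, cut at about 10% in these data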;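 note: 0% = DMSO wells and 100% = sodium butyrate wells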
DAX1 inh-2: DAX1 (NR0B1) inhibitors, primary screen, cell-based, HEK293, Gal4-DAX1, luciferase luminescence; inhibition, % at 6.75 µM; Nuclear receptor subfamily 0 group B member 1 (Homo sapiens), P51843; HEK293 Gal4-DAX1 luciferase reporter; hit rate 0.99% among 340,000; AID 504766, 2011;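 active = inhibition above the mean over all tested compounds plus 3 SD, cut at about 4.2% in these data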;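 note: 0% = DAX1-transfected cells with DMSO and 100% = empty-vector control cells with DMSO; inhibition shows as a rise in luminescence from relieved DAX1 repression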
Numbers without * were called inactive; · = no result shown.

SMILES	DAX1 inh-1	ssDAF-12 act	Wee1 stabilizer	hcDAF-12 act	hgDAF12 agonist	DAX1 inh-2
CCOc1ccc(CCNC(=O)COC(=O)CSc2ccc(C)cc2)cc1OCC	-1.1	-1.5	·	-1.4	2.4	1.9
CCOc1ccc(-n2c(SCC(=O)Nc3cccc4ccccc34)nnc2-c2ccncc2)cc1	-2.6	-0.2	·	-2.0	-0.5	·
Fc1ccc(-c2nc(-c3cnccn3)no2)c(Cl)c1	1.4	0.0	9.4*	2.4	5.8	2.3
COc1ccc(NC(=O)N2CCCc3ccccc32)cc1	1.4	-0.6	0.9	3.5	5.5	1.2
Cc1ccc(NC(=O)CCNS(=O)(=O)c2ccc3c(c2)oc(=O)n3C)cc1	0.7	-0.7	3.1	0.5	2.1	0.2
O=C(CSc1nc2ccc(Cl)cc2[nH]1)c1cccs1	1.2	1.0*	0.0	5.3	4.5	1.0
COc1ccc2nc(NC(=O)CCNC(=O)c3ccco3)sc2c1	2.3	-0.8	·	4.7	8.2	0.9
COc1ccc(OC)c(CN2C(=O)CCCCC2(C)c2nnnn2C2CCCC2)c1 (centres undefined)	0.1	-1.7	·	-2.4	-0.1	·
COc1cnn(-c2ccccc2)c(=O)c1OC	-0.3	-1.1	-0.1	0.5	-1.5	1.9
CCCCNc1nc2c(-c3ccccc3)nnn2c2ccccc12	-0.2	-0.6	-0.2	4.5	-2.8	-1.7
O=C(c1cccs1)N1C[C@H](O)[C@@H](n2cc(C3CC3)nn2)C[C@@H]1c1ccccc1	0.5	-1.2	·	0.1	2.5	0.2
COc1cc2ccccc2cc1C(=O)Nc1ccc(Cc2ccncc2)cc1	-2.5	-1.8	-1.8	-0.2	0.8	-1.5
O=C(Cc1ccccc1)Nc1ccc(Cl)cn1	-0.2	-1.0	·	-0.4	1.5	1.5
CCC(=O)Nc1c(C(=O)Nc2ccc3c(c2)OCCO3)oc2ccccc12	3.3	-0.3	7.7	3.5	9.2	0.1
CCc1nn(CCCC(=O)NC2CCCCC2C)c(=O)c2cc3occc3n12 (centres undefined)	1.1	-0.9	·	1.1	0.8	-0.6
FC(F)(F)c1ccc(Oc2ccccc2Cl)nc1	-0.2	-1.7	-0.4	0.2	1.8	0.8
Cc1cc(C(=O)Nc2sc3c(c2C#N)CCCC3)no1	3.5	-0.5	7.6	4.6	11.6*	2.6
O=C(Nc1nccs1)C(F)(F)C(F)(F)C(F)(F)C(=O)Nc1nccs1	-0.5	-0.8	3.3	-0.9	-1.6	-1.4
CC(OC(=O)c1ccccn1)C(=O)Nc1ccc2c(c1)OCCO2 (centres undefined)	-2.5	-1.1	·	0.1	11.1*	1.1
Cc1ccc(S(=O)(=O)N2CCN(C(=S)NCC3CCCO3)CC2)cc1 (centres undefined)	3.0	-1.4	·	-1.2	0.4	-0.3
COC(=O)c1ccc(NC(=O)Nc2cccc(F)c2)cc1	0.2	-0.4	3.1	-0.9	11.4*	0.8
CCOC(=O)N1CCC(NC(=O)CCC(=O)N2CCOc3ccc(C)cc32)CC1	0.1	-0.8	10.3*	-0.9	-3.1	2.7
COc1ccc(S(=O)(=O)NCC(c2ccc3c(c2)OCO3)N2CCN(C)CC2)cc1OC (centres undefined)	0.2	-0.7	·	0.5	2.4	0.6
O=C(Nc1ccc2c(c1)OCO2)Nc1ccccn1	2.0	-0.1	0.4	2.4	12.2*	1.1
Cc1ccc(Cc2nc(-c3ccccn3)no2)cc1	2.9	0.1	2.7	3.3	12.8*	2.0
COCCCNC(=O)/C=C1\Sc2ccccc2N(Cc2ccccc2F)C1=O	0.0	-0.8	9.7*	-2.0	6.4	3.1
COc1ccc(-c2cc(C(=O)Nc3cccc(Cl)c3)no2)cc1	0.3	-0.6	·	2.2	8.4	4.2*
